About 79,000 compounds went through this panel and 15% of them were active in at least one assay; those are over-represented in the sample as a whole. Activity calls are given as the source filed them. Rule as the data show it: active = growth inhibition above about 70%; inactive = the rest.
Legend:
[1] = NCI Yeast Anticancer Drug Screen. Data for the rad52 strain (AID 147);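 also: 0% = growth of vehicle-treated control cultures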; settings: S. cerevisiae rad52 mutant growth inhibition, active compounds read high
Method in brief: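 Vehicle-treated cultures served as the reference for growth inhibition of compound-exposed yeast bearing a DNA repair mutation.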

[2] = NCI Yeast Anticancer Drug Screen. Data for the wt1 strain (AID 149);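 also: 0% = growth of vehicle-treated wt1 cultures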; settings: S. cerevisiae wt1 strain (SPY 50644) growth inhibition, active compounds read high
Method in brief: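 Vehicle-normalised growth inhibition; strain wt1; compound exposure.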

[3] = NCI Yeast Anticancer Drug Screen. Data for the rad50EPP+ strain (AID 151);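 also: 0% = growth of vehicle-treated control cultures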; settings: S. cerevisiae rad50 mutant strain, active compounds read high
Method in brief: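 In this screen, rad50EPP+ yeast were exposed to compounds. Growth inhibition was scored against vehicle-treated controls.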

[4] = NCI Yeast Anticancer Drug Screen. Data for the mgt1 strain (AID 153); settings: S. cerevisiae mgt1 mutant growth inhibition, active compounds read high
Method in brief: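 mgt1 strain exposed; growth vs vehicle control recorded as inhibition.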

[5] = NCI Yeast Anticancer Drug Screen. Data for the rad50 strain (AID 155);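 also: 0% = growth of vehicle-only cultures of the same strain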; settings: S. cerevisiae rad50 strain growth inhibition, active compounds read high
Method in brief: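 A DNA repair-deficient yeast mutant serves as the test organism; compound-induced growth inhibition is calculated against vehicle-treated cells.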

[6] = NCI Yeast Anticancer Drug Screen. Data for the mec2-1 strain (AID 157); settings: S. cerevisiae mec2-1 strain, active compounds read high
Method in brief: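 Vehicle-treated cultures served as reference for growth inhibition of compound-exposed mec2-1 yeast.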

[7] = NCI Yeast Anticancer Drug Screen. Data for the rad14 strain (AID 159);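 also: 0% = growth of vehicle-treated control cultures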; settings: S. cerevisiae rad14 strain growth inhibition, active compounds read high
Method in brief: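 Vehicle-treated cultures served as the baseline for growth inhibition of a DNA repair-mutant yeast strain exposed to each compound.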

[8] = NCI Yeast Anticancer Drug Screen. Data for the sgs1 mgt1 strain (AID 161);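 also: 0% = growth of cultures given vehicle only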; settings: S. cerevisiae sgs1 mgt1 strain, active compounds read high
Method in brief: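 Read-out: growth inhibition vs vehicle controls. Cells: mutant yeast strain deficient in DNA damage repair.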

[9] = NCI Yeast Anticancer Drug Screen. Data for the CLN2oe strain (AID 163);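 also: 0% = growth of vehicle-only control cultures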; settings: S. cerevisiae CLN2oe strain, active compounds read high
Method in brief: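 Inhibition relative to vehicle-treated yeast is reported. Cells: strain with genetic alteration in cell-cycle control, grown with compound.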

[10] = NCI Yeast Anticancer Drug Screen. Data for the cln2 rad14 strain (AID 165);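 also: 0% = growth equal to vehicle treated cultures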; settings: S. cerevisiae cln2 rad14 strain, active compounds read high
Method in brief: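 Each compound was tested on cln2 rad14 yeast. Inhibition of growth was calculated against vehicle-exposed controls.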

[11] = NCI Yeast Anticancer Drug Screen. Data for the bub3 strain (AID 167); settings: S. cerevisiae bub3 mutant strain, active compounds read high
Method in brief: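 Inhibition values come from growth of compound-treated mutant yeast normalised to vehicle-treated controls.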

[12] = NCI Yeast Anticancer Drug Screen. Data for the wt2 strain (AID 169);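 also: 0% = growth of vehicle-treated yeast cultures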; settings: S. cerevisiae wt2 strain growth inhibition, active compounds read high
Method in brief: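 Inhibition of yeast growth was determined after compound treatment, normalised to controls receiving only vehicle.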

[13] = NCI Yeast Anticancer Drug Screen. Data for the mlh1 strain (AID 171);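 also: 0% = growth of vehicle-treated control cultures of the same strain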; settings: S. cerevisiae mlh1 strain growth inhibition, active compounds read high
Method in brief: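 Vehicle-normalised growth inhibition of a repair- or checkpoint-altered yeast strain following compound treatment.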

[14] = NCI Yeast Anticancer Drug Screen. Data for the sgs1 strain (AID 173);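 also: 0% = growth of vehicle-only control cultures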; settings: S. cerevisiae sgs1 mutant, active compounds read high
Method in brief: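 Screen format: yeast with repair or checkpoint alterations, compound exposure, growth read relative to vehicle.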

[15] = NCI Yeast Anticancer Drug Screen. Data for the mlh1 rad18 strain (AID 175); settings: S. cerevisiae mlh1 rad18 strain growth inhibition, active compounds read high
Method in brief: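 Vehicle-treated cultures served as the reference for growth inhibition in a yeast strain carrying DNA damage repair alterations exposed to each compound.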

[16] = NCI Yeast Anticancer Drug Screen. Data for the rad18 strain (AID 177); settings: S. cerevisiae rad18 mutant growth inhibition, active compounds read high
Method in brief: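 Test articles were incubated with altered yeast defective in DNA damage repair. Results are given as inhibition of growth versus vehicle.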

[17] = at 5.0 µM (retest, dose inferred, filed as 0.5)
[18] = at 50.0 µM (retest, dose inferred, filed as 5.0)

Measured: growth inhibition

CC(C)NCCCNc1c2ccccc2nc2cccc([N+](=O)[O-])c12
inactive: [2]; at 1.2 µM 13% | [2]; at 3.7 µM 57% | [4]; at 1.2 µM -1% | [4]; at 3.7 µM 38% | [4]; at 11.0 µM 58% | [9]; at 1.2 µM 35% | [11]; at 1.2 µM -11% | [11]; at 3.7 µM 53% | [11]; [17] -4% | [11]; at 50.0 µM 66.8% | [12]; at 1.2 µM 28% | [13]; at 1.2 µM 28%
active: [1]; at 1.2 µM 93% | [1]; at 3.7 µM 96% | [1]; at 11.0 µM 97% | [1]; at 33.0 µM 97% | [1]; at 100.0 µM 97% | [2]; at 11.0 µM 88% | [2]; at 33.0 µM 96% | [2]; at 100.0 µM 97% | [3]; at 1.2 µM 86% | [3]; at 3.7 µM 93% | [3]; at 11.0 µM 95% | [3]; at 33.0 µM 96% | [3]; at 100.0 µM 97% | [4]; at 33.0 µM 92% | [4]; at 100.0 µM 96% | [5]; at 1.2 µM 90% | [5]; at 3.7 µM 93% | [5]; [17] 95% | [5]; at 11.0 µM 95% | [5]; at 33.0 µM 96% | [5]; [18] 99% | [5]; at 50.0 µM 83.3% | [5]; at 100.0 µM 97% | [6]; at 1.2 µM 94% | [6]; at 3.7 µM 97% | [6]; [17] 93% | [6]; at 11.0 µM 97% | [6]; at 33.0 µM 98% | [6]; [18] 98% | [6]; at 50.0 µM 86.5% | [6]; at 100.0 µM 98% | [7]; at 1.2 µM 98% | [7]; at 3.7 µM 98% | [7]; at 11.0 µM 97% | [7]; at 33.0 µM 99% | [7]; at 100.0 µM 99% | [8]; [17] 94% | [8]; [18] 98% | [8]; at 50.0 µM 80.8% | [9]; at 3.7 µM 88% | [9]; at 11.0 µM 96% | [9]; at 33.0 µM 97% | [9]; at 100.0 µM 98% | [10]; [17] 98% | [10]; [18] 99% | [10]; at 50.0 µM 85.7% | [11]; at 11.0 µM 90% | [11]; at 33.0 µM 96% | [11]; [18] 99% | [11]; at 100.0 µM 96% | [12]; at 3.7 µM 74% | [12]; at 11.0 µM 94% | [12]; at 33.0 µM 97% | [12]; at 100.0 µM 97% | [13]; at 3.7 µM 75% | [13]; at 11.0 µM 91% | [13]; at 33.0 µM 95% | [13]; at 100.0 µM 96% | [14]; at 1.2 µM 92% | [14]; at 3.7 µM 94% | [14]; at 11.0 µM 96% | [14]; at 33.0 µM 97% | [14]; at 100.0 µM 98% | [15]; [17] 97% | [15]; [18] 99% | [15]; at 50.0 µM 77% | [16]; at 1.2 µM 97% | [16]; at 3.7 µM 96% | [16]; at 11.0 µM 97% | [16]; at 33.0 µM 97% | [16]; at 100.0 µM 97%

CCCCCCCN(CCCCCCC)CC(=O)c1ccc2cc(Cl)c3ccccc3c2c1
inactive: [1]; at 1.2 µM 3% | [1]; at 3.7 µM 19% | [2]; at 1.2 µM -7% | [2]; at 3.7 µM 18% | [3]; at 1.2 µM -5% | [3]; at 3.7 µM 0% | [3]; at 11.0 µM 29% | [3]; at 33.0 µM 58% | [4]; at 1.2 µM 5% | [4]; at 3.7 µM 19% | [5]; at 1.2 µM 2% | [5]; at 3.7 µM 28% | [5]; [17] 39% | [6]; at 1.2 µM 1% | [6]; at 3.7 µM 0% | [6]; [17] 26% | [7]; at 1.2 µM 36% | [7]; at 3.7 µM 50% | [8]; [17] 60% | [9]; at 1.2 µM 1% | [9]; at 3.7 µM 22% | [10]; [17] 14% | [11]; at 1.2 µM 9% | [11]; at 3.7 µM 24% | [11]; [17] 26% | [12]; at 1.2 µM 32% | [12]; at 3.7 µM 64% | [13]; at 1.2 µM -9% | [13]; at 3.7 µM 40% | [14]; at 1.2 µM 5% | [14]; at 3.7 µM 26% | [15]; [17] 25% | [16]; at 1.2 µM -9% | [16]; at 3.7 µM 19%
active: [1]; at 11.0 µM 98% | [1]; at 33.0 µM 96% | [1]; at 100.0 µM 92% | [2]; at 11.0 µM 97% | [2]; at 33.0 µM 97% | [2]; at 100.0 µM 92% | [3]; at 100.0 µM 94% | [4]; at 11.0 µM 98% | [4]; at 33.0 µM 98% | [4]; at 100.0 µM 95% | [5]; at 11.0 µM 98% | [5]; at 33.0 µM 97% | [5]; [18] 93% | [5]; at 50.0 µM 99.3% | [5]; at 100.0 µM 92% | [6]; at 11.0 µM 78% | [6]; at 33.0 µM 98% | [6]; [18] 96% | [6]; at 50.0 µM 99.4% | [6]; at 100.0 µM 96% | [7]; at 11.0 µM 98% | [7]; at 33.0 µM 97% | [7]; at 100.0 µM 95% | [8]; [18] 96% | [8]; at 50.0 µM 99.2% | [9]; at 11.0 µM 98% | [9]; at 33.0 µM 97% | [9]; at 100.0 µM 92% | [10]; [18] 93% | [10]; at 50.0 µM 98.5% | [11]; at 11.0 µM 98% | [11]; at 33.0 µM 97% | [11]; [18] 95% | [11]; at 50.0 µM 98.2% | [11]; at 100.0 µM 94% | [12]; at 11.0 µM 98% | [12]; at 33.0 µM 97% | [12]; at 100.0 µM 95% | [13]; at 11.0 µM 98% | [13]; at 33.0 µM 97% | [13]; at 100.0 µM 93% | [14]; at 11.0 µM 98% | [14]; at 33.0 µM 97% | [14]; at 100.0 µM 93% | [15]; [18] 94% | [15]; at 50.0 µM 99.5% | [16]; at 11.0 µM 98% | [16]; at 33.0 µM 97% | [16]; at 100.0 µM 93%

Reference: PubChem BioAssay (NCI)
